The source of these data is PubChem BioAssay AID651791 (National Center for Advancing Translational Sciences (NCATS), 2012).

SMILES strings stand for the structures. Records with an inconclusive call do not appear. Activity calls are given as the source filed them. Calls come from the whole dose curve; as a rule, active = well fitted inhibition curve with a large enough effect; inconclusive = small, poorly fitted or top-dose-only effect; inactive = no such curve, though single readings can be large or run the other way.
Potency is the fitted concentration of half-maximal effect.

The test in a line: InCell qHTS Assay for Inhibitors of the mTORC1 Signaling Pathway in MEF (Tsc2-/-, p53-/-) Cells: Hit Validation.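 Note: phospho-S6 Ser235/236 signal normalized to propidium iodide cell count per well; nearly all actives have a fitted effect of over 75% in size.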 The conditions noted are these: phospho-rpS6 immunofluorescence, 24 h; activity change, negative = inhibition: at 38.3 µM (top of the series). In general terms: Quantitative high-throughput screening tests each substance at several concentrations.
With `CCc1ccc(S(=O)(=O)N(C(=O)Oc2ccccc2)c2ccc3oc(C)c(C(=O)OC)c3c2)cc1`, the activity change, negative = inhibition is -12.1%. The same measure, in the same setting: in the case of `CCOc1ccccc1Nc1nc(-c2cccc(Cl)c2)c2c(n1)-c1ccccc1OC2` it was -100%. Still for that read-out and setting: the value for `Cc1ccc2c(c1)cc(C(=O)Nc1ccccc1C)n2C` was -18.6%; that for `CC(C)N(C(=O)Cn1cc(S(=O)(=O)Cc2ccc(Cl)cc2)c2ccccc21)C(C)C` was -100%. Still for that read-out and setting: in the case of `CCOc1ccc(NC(=O)CN2C(=O)C(c3ccc(Cl)cc3)=NC2(C)C)cc1` it was -100%; in that of `COc1ccccc1-c1cc(C(=O)Nc2cc(OC)c(OC)c(OC)c2)no1`, 1.72%. For the molecule `COc1ccc(S(=O)(=O)N(Cc2nc(-c3cccc(C)c3)no2)C2CCCCC2)cc1`, the activity change, negative = inhibition is -100%. For `COc1cc(C2CC(=O)Nc3cc4c(cc32)OCCO4)cc(Br)c1OC` (configuration not stated), the activity change, negative = inhibition is -100%.

As to `Oc1ccccc1Nc1nc(-c2ccccc2)c2cc(Cl)ccc2n1`, the activity change, negative = inhibition is -100%. The same measure, in the same setting: in the case of `COC(=O)c1cccc(-n2c(CCC(=O)O)ccc2-c2ccc(OC)cc2)c1` it was -100%.

Take `Cn1ccc2c(OCC(=O)Nc3ccc(OC(F)(F)F)cc3)cccc2c1=O`: the activity change, negative = inhibition was -100%. The same measure, in the same setting: the value for `Cc1ccc(-c2nnc(C3CCN(S(=O)(=O)c4ccc(C)c(C)c4)CC3)o2)cc1` was -100%.

On to `CCCCS(=O)(=O)c1oc(-c2cccs2)nc1S(=O)(=O)c1ccccc1`, for which the Potency is 1.47 µM (active). On to `CCN1CCOC(=O)C1CC(=O)Nc1cc(C)ccc1OC` (configuration not stated), for which the Potency was 13.1 µM (active). As for `Cc1ccc(NC(=O)c2c(NC(=O)C(F)(F)F)sc3c2CCCCC3)cc1`, the activity change, negative = inhibition was -100%.

In the case of `CCOc1ccc(-c2nc(SCC(=O)c3ccccc3)n[nH]2)cc1`, the activity change, negative = inhibition was -2.9%. On the same count and under the same terms, in the case of `CCOc1ccc(S(=O)(=O)Nc2ccc(OC)c(Cl)c2)c2cccnc12` it was -100%.

Take `Cc1ccc(-c2nnc(Nc3ccc(O)cc3)c3ccccc23)cc1S(=O)(=O)N1CCCCC1`: the activity change, negative = inhibition is -100%.

With `O=C(Nc1ccc2oc(-c3ccc4ccccc4c3)nc2c1)c1cc(Br)ccc1Cl`, the Potency was 18.5 µM (active). Turning to `COc1cccc(C(=O)CC2(O)C(=O)N(Cc3ccccc3)c3ccccc32)c1` (configuration not stated), the activity change, negative = inhibition is -100%. In the case of `Cc1cccc(CSc2cn(CC(=O)N3CCCCCC3)c3ccccc23)c1`, the activity change, negative = inhibition is -100%. On to `CCOC(=O)c1ccc(N2C(=O)c3n[nH]c(C)c3C2c2cccc(Br)c2)cc1` (configuration not stated), for which the activity change, negative = inhibition is -100%. Take `COc1ccc2nc(NC(=O)c3nc(S(=O)(=O)Cc4ccccc4F)ncc3Cl)sc2c1`: the Potency was 2.33 µM (active).

On to `CCOc1ccc(/C=C/c2nc3ccccc3n2S(=O)(=O)c2cccc(Cl)c2)cc1`, for which the activity change, negative = inhibition was -100%. Still for that read-out and setting: the value for `FC(F)(F)c1cccc(Nc2nc3nonc3nc2Nc2ccc(Cl)cc2)c1` was -100%; that for `O=C(CN(CCc1ccccc1)S(=O)(=O)c1ccccc1)NCc1ccc(Cl)cc1` was -100%; that for `N#Cc1ccc(-c2cccs2)nc1SCc1c(F)cccc1Cl` was -16.8%. Still for that read-out and setting: the value for `O=C(c1ccco1)n1nc(-c2ccc(Cl)cc2)nc1NCc1ccccc1` was -100%. The same measure, in the same setting: in the case of `CC(C)Cc1ccc(S(=O)(=O)N2CCC(c3ccncc3)CC2)cc1` it was -100%; in that of `CCOC(=O)CSc1nc2cc3c(cc2c(=O)n1CCCCCC(=O)NCc1ccc2c(c1)OCO2)OCO3`, -100%. `COc1ccc(Cl)cc1NC(=O)CSc1nc(-c2ccco2)cc(C(F)(F)F)n1`: the activity change, negative = inhibition is -100%.

Regarding `COc1ccc(OC)c(Nc2c3c(nc4ccccc24)CCC3)c1`, the activity change, negative = inhibition is -25.7%. In the case of `CCNS(=O)(=O)c1ccc(NC(=O)CSc2nc(-c3ccco3)cc(C(F)(F)F)n2)cc1`, the activity change, negative = inhibition is -13.9%. For the molecule `CCS(=O)(=O)c1ncc(Cl)c(C(=O)NCc2ccc(OC)cc2)n1`, the Potency is 4.65 µM (active).

For the molecule `Cc1ccc(N(CC(O)Cn2c3ccccc3c3ccccc32)S(=O)(=O)c2ccc(F)cc2)cc1` (configuration not stated), the activity change, negative = inhibition is -64.5%. Consider `Cc1ccc(-c2noc(CCC(=O)N(C)c3ccccc3F)n2)cc1`, for which the activity change, negative = inhibition is -100%. In the case of `COc1cc(OC)cc(C(=O)NCCc2csc(-c3cccc(C)c3)n2)c1`, the activity change, negative = inhibition amounted to 1.72%.
